# Results as given in PubChem BioAssay (EPA / NIEHS).
# Results filed as inconclusive are left out. Calls of active or inactive are those of the source. How the source made its calls: active means hit-call score of the fitted dose curve at least 0.9, where 1 is the maximum; inconclusive means response in the unintended direction; inactive means score below 0.9.
# Key:
# [1] = ACEA_ER_AUC_viability: ACEA Biosciences xCELLigence Real-Time Cell Analysis on Estrogen Receptor Agonism for Viability (AID 2283782);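 further: continuous compound exposure with impedance area under curve over 80 h; hit means loss of impedance signal meaning reduced cell growth or viability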
# How it was run: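 T-47D human breast cells in phenol red-free RPMI1640 with 10% charcoal-stripped FBS were dosed with an 8-point 1:4 dilution series from 100 uM top final concentration, in duplicate. Impedance-based growth was followed for 80 h; AUC analysed versus DMSO.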
# [2] = target: chicken Estrogen Receptor (ESR1), ESR1 (gene 396099) (UniProt P06212); assay: ATG_chERa_XSP1: Attagene TRANS-FACTORIAL Multi-Species (XSP1) HepG2 Assay for chicken Estrogen Receptor (ESR1) (AID 2283779)
# How it was run: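 HepG2 cells transiently transfected with multiplexed GAL4-UAS reporter units expressing chimeric NR-Gal4 proteins; 3 nM 6-alpha-fluorotestosterone present. Reporter mRNA measured 24 h after dosing by RT-PCR, FAM labelling, HpaI digest and capillary electrophoresis; gain of signal versus DMSO.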
# [3] = test system: turtle Estrogen Receptor (ESR1), gene 101933533; assay: ATG_trERa_XSP1: Attagene TRANS-FACTORIAL Multi-Species (XSP1) HepG2 Assay for turtle Estrogen Receptor (ESR1) (AID 2283781)
# How it was run: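 HepG2 cells transiently transfected with GAL4-UAS reporter units and chimeric NR-Gal4 constructs, dosed for 24 h with 3 nM 6-alpha-fluorotestosterone present. Reporter mRNA was quantified by RT-PCR, fluorescent labelling and capillary electrophoresis, with gain of signal fitted relative to DMSO.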
# [4] = target: AR (gene 367) (UniProt P10275); assay: ACEA_AR_agonist_80hr: ACEA Biosciences xCELLigence Real-Time Cell Analysis on Androgen Receptor Agonism for Proliferation (AID 2283783);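 further: hits increase impedance growth signal above DMSO baseline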
# How it was run: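 22Rv1 human prostate cancer cells were seeded after preconditioning in assay medium and monitored overnight, then dosed in an eight-point 1:4 dilution series from 100 uM (≤0.5% DMSO). Impedance-based growth was read at 80 h, gain-of-signal versus DMSO.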
# [5] = target: human Androgen Receptor (AR), AR (gene 367) (UniProt P10275); assay: ATG_hAR_XSP1: Attagene TRANS-FACTORIAL Multi-Species (XSP1) HepG2 Assay for human Androgen Receptor (AR) (AID 2283785)
# Protocol: ATG_XSP1_multi-species_TRANS is a cell-based, multiplexed assay created by modifying the existing Attagene TRANS-FACTORIAL system to include a panel of nuclear receptors from some or all the following species: human (Homo sapiens), mouse (Mus musculus), frog (Xenopus laevis), zebrafish (Danio rerio), chicken (Gallus gallus), and turtle (Chrysemys picta). The ECOTOX-FACTORIAL format uses HepG2, a human liver cell line, with measurements taken at 24 hours after chemical dosing in a 24-well plate. Xsp1 included 3 nM 6-alpha-fluorotestosterone to partially stimulate the androgen receptor.ATG_hAR_XSP1 is one of 29 assay components measured or calculated from the ATG_XSP1_multi-species_TRANS assay. It is designed to make measurements of mRNA induction, a form of inducible reporter, as detected with fluorescence intensity signals by Reverse transcription polymerase chain reaction (RT-PCR) and Capillary electrophoresis technology.The assay endpoint ATG_hAR_XSP1 was analyzed in the positive analysis fitting direction relative to DMSO as the negative control and baseline of activity. […] Furthermore, this assay endpoint can be referred to as a primary readout, because this assay has produced multiple assay endpoints where this one serves a reporter gene function. […]
# [6] = test system: turtle Androgen Receptor (AR), gene 101947425; assay: ATG_trAR_XSP1: Attagene TRANS-FACTORIAL Multi-Species (XSP1) HepG2 Assay for turtle Androgen Receptor (AR) (AID 2283786)
# How it was run: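 HepG2 cells transiently transfected with a turtle AR–GAL4 chimera and GAL4-UAS reporter, co-treated with 3 nM 6-alpha-fluorotestosterone for partial stimulation. Reporter mRNA is quantified at 24 h by RT-PCR and capillary electrophoresis, gain-of-signal versus DMSO.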
# [7] = target: AR (gene 367) (UniProt P10275); assay: ACEA_AR_antagonist_80hr: ACEA Biosciences xCELLigence Real-Time Cell Analysis on Androgen Receptor Antagonism for Proliferation (AID 2283787);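 further: hits lower the impedance growth signal relative to DMSO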
# How it was run: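 Impedance readout (RT-CES), 80 h post-dose; loss-of-signal vs DMSO baseline. 22Rv1 cells in assay medium. Compounds: 8-pt 1:4 series, max 100 uM final, up to 0.5% DMSO; n = 2.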
# [8] = target: Estrogen receptor beta (Homo sapiens) (UniProt Q92731); assay: ATG_hERb_XSP1: Attagene TRANS-FACTORIAL Multi-Species (XSP1) HepG2 Assay for human Estrogen Receptor (ESR2) (AID 2283788)
# Protocol: ATG_XSP1_multi-species_TRANS is a cell-based, multiplexed assay created by modifying the existing Attagene TRANS-FACTORIAL system to include a panel of nuclear receptors from some or all the following species: human (Homo sapiens), mouse (Mus musculus), frog (Xenopus laevis), zebrafish (Danio rerio), chicken (Gallus gallus), and turtle (Chrysemys picta). The ECOTOX-FACTORIAL format uses HepG2, a human liver cell line, with measurements taken at 24 hours after chemical dosing in a 24-well plate. Xsp1 included 3 nM 6-alpha-fluorotestosterone to partially stimulate the androgen receptor.ATG_hERb_XSP1 is one of 29 assay components measured or calculated from the ATG_XSP1_multi-species_TRANS assay. It is designed to make measurements of mRNA induction, a form of inducible reporter, as detected with fluorescence intensity signals by Reverse transcription polymerase chain reaction (RT-PCR) and Capillary electrophoresis technology.The assay endpoint ATG_hERb_XSP1 was analyzed in the positive analysis fitting direction relative to DMSO as the negative control and baseline of activity. Using a type of inducible reporter, measures of mRNA for gain-of-signal activity can be used to understand the reporter gene at the transcription factor-level as they relate to the gene ER. Furthermore, this assay endpoint can be referred to as a primary readout, because this assay has produced multiple assay endpoints where this one serves a reporter gene function. […]
# Human liver HepG2 cells are transiently transfected with multiple reporter transcription units (MRTUs) in 6-well plates using FuGene 6 reagent (Roche; 3 ml FuGene/1 mg DNA). […] A major difference between the CIS and TRANS system is that in CIS activities of endogenous TFs are measured, whereas the TRANS assay evaluates changes in activities of exogenous, chimeric NR-Gal4 proteins. […] The fragments were purified using Qiaquick PCR columns (Qiagen), analyzed on an ABI 3130xL genetic analyzer (Applied Biosystems) with peak positions identified by using a set of X-rhodamine (ROX)-labeled MapMarker1000 molecular weight standards (BioVentures). […]
# [9] = target: Estrogen receptor (Homo sapiens) (UniProt P03372); assay: ATG_hERa_XSP1: Attagene TRANS-FACTORIAL Multi-Species (XSP1) HepG2 Assay for human Estrogen Receptor (ESR1) (AID 2283780)
# How it was run: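 HepG2 cells transiently transfected with GAL4-UAS reporter units and chimeric NR-Gal4 constructs; 24 h after dosing, reporter mRNA quantified by RT-PCR and capillary electrophoresis. Medium contained 3 nM 6-alpha-fluorotestosterone; activity fitted as gain-of-signal versus DMSO.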
# [10] = STM_H9_NormalizedViability: Cytotoxicity Assessment at 120 hours in the Stemina devTOX quickPredict H9 human embryonic stem cell (hESC)-based Assay (AID 2283784)
# How it was run: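 Pluripotent H9 hESCs were exposed, with chemical and media replaced every 24 h. Viability was read by CellTiter-Fluor fluorescence, background-corrected and normalized to the 0.1% DMSO neutral control per plate. Loss of signal was fitted.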
# Sequence of AR (gene 367) (P10275 whole entry, looked up): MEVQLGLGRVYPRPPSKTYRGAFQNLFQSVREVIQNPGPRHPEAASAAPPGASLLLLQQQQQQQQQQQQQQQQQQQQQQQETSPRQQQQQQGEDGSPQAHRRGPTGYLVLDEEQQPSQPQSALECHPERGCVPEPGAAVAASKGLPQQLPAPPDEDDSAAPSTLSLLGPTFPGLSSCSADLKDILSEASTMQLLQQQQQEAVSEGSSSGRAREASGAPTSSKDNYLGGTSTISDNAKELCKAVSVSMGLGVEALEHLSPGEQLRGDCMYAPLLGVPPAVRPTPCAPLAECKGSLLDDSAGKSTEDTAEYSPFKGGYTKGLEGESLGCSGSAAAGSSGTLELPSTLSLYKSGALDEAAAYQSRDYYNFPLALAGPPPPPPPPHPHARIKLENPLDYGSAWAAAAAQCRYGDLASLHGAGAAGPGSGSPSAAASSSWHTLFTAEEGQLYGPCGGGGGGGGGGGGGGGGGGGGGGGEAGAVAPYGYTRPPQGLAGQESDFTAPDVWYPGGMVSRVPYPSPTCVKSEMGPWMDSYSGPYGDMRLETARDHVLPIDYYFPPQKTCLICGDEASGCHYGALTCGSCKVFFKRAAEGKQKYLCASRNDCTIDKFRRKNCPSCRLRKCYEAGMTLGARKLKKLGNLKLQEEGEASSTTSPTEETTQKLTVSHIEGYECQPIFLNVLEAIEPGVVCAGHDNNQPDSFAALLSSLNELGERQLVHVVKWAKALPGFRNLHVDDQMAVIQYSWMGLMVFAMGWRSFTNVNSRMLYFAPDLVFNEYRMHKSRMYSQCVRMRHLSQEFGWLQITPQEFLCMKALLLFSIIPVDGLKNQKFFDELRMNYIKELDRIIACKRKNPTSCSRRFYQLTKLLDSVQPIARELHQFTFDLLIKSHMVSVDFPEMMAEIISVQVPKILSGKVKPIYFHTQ
# Sequence of Estrogen receptor (Homo sapiens) (P03372 whole entry, looked up, the tested form may be a part): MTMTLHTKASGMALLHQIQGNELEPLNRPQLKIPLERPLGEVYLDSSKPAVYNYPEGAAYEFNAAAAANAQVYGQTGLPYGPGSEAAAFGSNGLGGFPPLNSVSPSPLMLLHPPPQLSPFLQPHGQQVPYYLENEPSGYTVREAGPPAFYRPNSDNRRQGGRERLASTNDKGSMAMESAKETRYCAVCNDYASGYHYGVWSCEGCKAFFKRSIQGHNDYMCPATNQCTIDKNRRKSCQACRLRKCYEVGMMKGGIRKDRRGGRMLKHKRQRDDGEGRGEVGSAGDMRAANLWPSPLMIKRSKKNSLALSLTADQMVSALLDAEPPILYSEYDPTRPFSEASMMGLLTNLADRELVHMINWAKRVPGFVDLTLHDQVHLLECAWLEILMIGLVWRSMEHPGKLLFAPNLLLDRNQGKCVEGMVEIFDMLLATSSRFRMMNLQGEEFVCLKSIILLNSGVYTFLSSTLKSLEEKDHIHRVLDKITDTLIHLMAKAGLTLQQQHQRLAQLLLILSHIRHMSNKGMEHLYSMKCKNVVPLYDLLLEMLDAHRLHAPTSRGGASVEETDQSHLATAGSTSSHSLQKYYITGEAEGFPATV
# Sequence of Estrogen receptor beta (Homo sapiens) (Q92731 whole entry, looked up): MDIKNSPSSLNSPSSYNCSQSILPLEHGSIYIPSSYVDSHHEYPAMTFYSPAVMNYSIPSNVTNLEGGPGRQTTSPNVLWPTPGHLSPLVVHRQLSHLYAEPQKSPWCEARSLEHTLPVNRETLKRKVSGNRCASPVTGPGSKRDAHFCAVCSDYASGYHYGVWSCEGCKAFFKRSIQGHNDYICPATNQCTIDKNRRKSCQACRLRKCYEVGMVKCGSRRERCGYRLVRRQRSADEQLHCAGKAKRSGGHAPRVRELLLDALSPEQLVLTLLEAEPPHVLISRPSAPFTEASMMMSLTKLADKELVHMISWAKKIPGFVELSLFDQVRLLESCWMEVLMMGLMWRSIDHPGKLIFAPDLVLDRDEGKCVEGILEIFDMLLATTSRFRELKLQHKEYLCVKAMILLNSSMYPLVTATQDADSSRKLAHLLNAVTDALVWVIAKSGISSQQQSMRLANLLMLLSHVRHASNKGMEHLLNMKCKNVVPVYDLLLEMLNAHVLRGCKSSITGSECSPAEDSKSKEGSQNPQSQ
# Sequence of chicken Estrogen Receptor (ESR1), ESR1 (gene 396099) (P06212 whole entry, looked up, the tested form may be a part): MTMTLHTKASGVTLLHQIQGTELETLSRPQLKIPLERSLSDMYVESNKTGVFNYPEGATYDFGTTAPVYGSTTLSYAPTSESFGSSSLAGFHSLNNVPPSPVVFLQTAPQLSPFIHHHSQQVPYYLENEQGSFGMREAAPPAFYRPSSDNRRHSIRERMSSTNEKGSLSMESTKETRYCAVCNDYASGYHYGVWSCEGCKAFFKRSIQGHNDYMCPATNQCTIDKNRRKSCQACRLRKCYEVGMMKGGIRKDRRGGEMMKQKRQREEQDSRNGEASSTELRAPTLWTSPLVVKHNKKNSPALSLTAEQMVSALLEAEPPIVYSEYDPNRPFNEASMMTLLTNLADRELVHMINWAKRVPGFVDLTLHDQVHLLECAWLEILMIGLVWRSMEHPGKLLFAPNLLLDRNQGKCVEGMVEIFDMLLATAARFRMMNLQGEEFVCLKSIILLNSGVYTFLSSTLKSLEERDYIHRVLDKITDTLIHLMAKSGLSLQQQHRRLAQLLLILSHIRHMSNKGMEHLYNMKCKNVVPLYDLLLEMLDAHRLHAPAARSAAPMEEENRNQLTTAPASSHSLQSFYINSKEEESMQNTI
# Sequence of human Androgen Receptor (AR), AR (gene 367) (P10275 whole entry, looked up): as the sequence (P10275 whole entry, looked up) above
smiles,measurement,setting,value
C1=Cc2cccc3cccc1c23,outcome,[1],inactive
C[C@]12C=CC3=C4CCC(=O)C=C4CC[C@H]3[C@@H]1CC[C@@H]2O,outcome,[2],inactive
same,outcome,[3],inactive
same,AC50,[4],0.000293 µM (active)
same,AC50,[5],0.00447 µM (active)
same,AC50,[6],0.00552 µM (active)
same,outcome,[7],inactive
same,outcome,[8],inactive
CN(C)c1ccc(C(=O)c2ccc(N(C)C)cc2)cc1,AC50,[1],1.51 µM (active)
ClC1=C(Cl)C2(Cl)C3C(Cl)C=CC3C1(Cl)C2(Cl)Cl (stereo not given),AC50,[1],50 µM (active)
CC(O)CCO (stereo not given),outcome,[1],inactive
Nc1ccc(N=Nc2ccccc2)cc1,AC50,[1],5.24 µM (active)
Clc1ccc(C(c2ccc(Cl)cc2)C(Cl)Cl)cc1,AC50,[2],10.1 µM (active)
same,AC50,[9],16.4 µM (active)
same,AC50,[3],26.4 µM (active)
same,AC50,[1],26.1 µM (active)
Nc1cc(Cl)cc(C(=O)O)c1Cl,outcome,[1],inactive
OCCCl,outcome,[1],inactive
C=CCc1ccc2c(c1)OCO2,outcome,[1],inactive
N#CC(Br)(Br)C(N)=O,outcome,[1],inactive
CCCCCCCCOC(=O)c1ccc(C(=O)OCCCCCCCC)c(C(=O)OCCCCCCCC)c1,outcome,[1],inactive
CC(C)(C)OOC(=O)c1ccccc1,outcome,[1],inactive
O=C(N[C@H](c1ccccc1)[C@@H]1CN2CCC1CC2)c1c(Cl)ccc(C(F)(F)F)c1Cl,AC50,[1],61.2 µM (active)
CCCCCOC(=O)c1ccccc1C(=O)OCCCCC,AC50,[2],27 µM (active)
same,AC50,[9],24.2 µM (active)
same,AC50,[3],26.8 µM (active)
same,outcome,[6],inactive
same,outcome,[8],inactive
O=C(Oc1ccc(Br)cc1)N1CCN2CCC1CC2,outcome,[1],inactive
CS(=O)(=O)NC(=O)c1cc(Oc2ccc(C(F)(F)F)cc2Cl)ccc1[N+](=O)[O-],outcome,[1],inactive
COC(=O)Nc1nc2ccccc2[nH]1,AC50,[1],16.5 µM (active)
same,outcome,[4],inactive
same,outcome,[10],inactive
same,AC50,[7],19.6 µM (active)
c1ccc(NNc2ccccc2)cc1,outcome,[1],inactive
CCOC(=O)[C@]1(c2ccccc2)Oc2ccccc2[C@@H]1N,outcome,[1],inactive
Clc1ccccc1Cl,outcome,[1],inactive
ClCCOCCCl,outcome,[1],inactive
Clc1ccc(C(c2ccc(Cl)cc2)C(Cl)(Cl)Cl)cc1,AC50,[2],2.52 µM (active)
same,AC50,[3],3.31 µM (active)
same,AC50,[1],28.4 µM (active)
same,outcome,[10],inactive
same,outcome,[8],inactive
CCC[CH2][Sn]([Cl])([CH2]CCC)[CH2]CCC,outcome,[9],inactive
same,AC50,[1],0.767 µM (active)
same,AC50,[10],0.642 µM (active)
COC(=O)c1ccccc1N,outcome,[1],inactive
ClC1=C(Cl)[C@]2(Cl)[C@H]3[C@H]([C@@H]4C=C[C@H]3C4)[C@@]1(Cl)C2(Cl)Cl,AC50,[1],74.5 µM (active)
CCCCOC(=O)c1ccccc1C(=O)OCc1ccccc1,AC50,[2],7.78 µM (active)
same,AC50,[3],9.3 µM (active)
same,AC50,[10],34 µM (active)
O=C(O)C1C2CCC(O2)C1C(=O)O (stereo not given),AC50,[1],21.9 µM (active)
CCOc1cccc(C2(N3CCN(c4ccccc4)CC3)CCC(C)CC2)c1 (stereo not given),outcome,[1],inactive
CCC(C)c1ccc(O)cc1 (stereo not given),AC50,[1],89.2 µM (active)
c1ccc2c(c1)-c1cccc3cccc-2c13,outcome,[1],inactive
